Experimental findings from PubChem BioAssay (Tox21) are described below.

Molecules are shown by their SMILES. Results filed as inconclusive are left out. Active and inactive are the calls of the source. The call rests on the fitted dose curve.
On the % scale 0 is the no-effect control and ±100 the full control effect.

The test in a line: cAMP Responsive Elements (CRE) small molecule agonists, cell-based qHTS assay (AID 1963590). The following applies: CRE-bla HEK293T, beta-lactamase FRET ratio, 3 h; series mostly up to 92.4 µM; activation: at the top concentration. In a few lines: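 A CRE-responsive beta-lactamase reporter in HEK 293T cells was used. Treatment ran 3 h at 37 C; detection used LiveBLAzer B/G FRET substrate for 2 h at room temperature.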
Consider `CCCCCCCOC(=O)CCC`, for which the “activation” value was 0.577% (inactive).

On to `CCCCCCCCC(=O)OCC(C)OC(=O)CCCCCCCC` (configuration not stated), for which the “activation” value was -2.04% (inactive).

On to `C=C[Si]1(C)O[Si](C)(C=C)O[Si](C)(C=C)O[Si](C)(C=C)O1` (configuration not stated), for which the “activation” value is -1.79% (inactive).

On to `CCCCCCCCCCl`, for which the “activation” value is -0.264% (inactive).

For `O=C(N[C@H](CO)[C@H](O)c1ccc([N+](=O)[O-])cc1)C(Cl)Cl`, the “activation” value was -1.46% (inactive).

As to `C=O`, the “activation” value was 0.0725% (inactive).

With `CC(C)(C)C1=CC(=O)C=C(C(C)(C)C)C1=O`, the “activation” value was 0.704% (inactive).

For `C=CC(=C)CCCC(C)(C)OC(C)=O`, the “activation” value is 0.142% (inactive).

Take `CC/C=C\CCCCCCCCCCOC(C)=O`: the “activation” value was 0.572% (inactive).

For `Cc1ccc(Br)cc1`, the “activation” value was -0.453% (inactive).

Take `C=Cc1ccc(OC(C)=O)cc1`: the “activation” value was -0.526% (inactive).

Consider `Cc1c(N)cccc1N`, for which the “activation” value was 0.303% (inactive).

For `CCC(CC)CO`, the “activation” value is 0.416% (inactive).

As to `Cc1c(N)c(=O)n(-c2ccccc2)n1C`, the “activation” value is -1.44% [at 42.5 µM] (inactive).

For `O=C(NN1CCCC1)NS(=O)(=O)c1ccc(Cl)cc1`, the “activation” value was -0.166% [at 42.5 µM] (inactive).

`C=C[Si](OC(C)=O)(OC(C)=O)OC(C)=O`: the “activation” value was -1.32% (inactive).

`CSc1ccc(Oc2ccc(S(N)(=O)=O)cc2CN(C)C)cc1C`: the “activation” value is 9.92% (inactive).

Regarding `Cc1ccccc1S`, the “activation” value was 1.3% [at 42.5 µM] (inactive).

Consider `OCCOCC#CCOCCO`, for which the “activation” value is 0.295% (inactive).

For the compound `Cc1ccc(O)c2ncccc12`, the “activation” value was 0.0644% [at 42.5 µM] (inactive).

Regarding `Cc1c(Nc2ncccc2C(=O)O)cccc1C(F)(F)F`, the “activation” value was -2.05% [at 42.5 µM] (inactive).

In the case of `CCCCCCCCS(=O)(=O)O`, the “activation” value is 0.0511% (inactive).
